Reference: ChEMBL document CHEMBL2218924, “A broad activity screen in support of a chemogenomic map for kinase signalling research and drug discovery” (Biochem J, 2013)

Columns and labels:
[1] = biological target: Serine/threonine-protein kinase 33 (Homo sapiens) (UniProt Q9BYT3); settings: at 10 µM
[2] = biological target: T1, Serine/threonine-protein kinase TBK1 (Homo sapiens) (UniProt Q9UHD2); settings: at 1 µM
T1 sequence (whole entry): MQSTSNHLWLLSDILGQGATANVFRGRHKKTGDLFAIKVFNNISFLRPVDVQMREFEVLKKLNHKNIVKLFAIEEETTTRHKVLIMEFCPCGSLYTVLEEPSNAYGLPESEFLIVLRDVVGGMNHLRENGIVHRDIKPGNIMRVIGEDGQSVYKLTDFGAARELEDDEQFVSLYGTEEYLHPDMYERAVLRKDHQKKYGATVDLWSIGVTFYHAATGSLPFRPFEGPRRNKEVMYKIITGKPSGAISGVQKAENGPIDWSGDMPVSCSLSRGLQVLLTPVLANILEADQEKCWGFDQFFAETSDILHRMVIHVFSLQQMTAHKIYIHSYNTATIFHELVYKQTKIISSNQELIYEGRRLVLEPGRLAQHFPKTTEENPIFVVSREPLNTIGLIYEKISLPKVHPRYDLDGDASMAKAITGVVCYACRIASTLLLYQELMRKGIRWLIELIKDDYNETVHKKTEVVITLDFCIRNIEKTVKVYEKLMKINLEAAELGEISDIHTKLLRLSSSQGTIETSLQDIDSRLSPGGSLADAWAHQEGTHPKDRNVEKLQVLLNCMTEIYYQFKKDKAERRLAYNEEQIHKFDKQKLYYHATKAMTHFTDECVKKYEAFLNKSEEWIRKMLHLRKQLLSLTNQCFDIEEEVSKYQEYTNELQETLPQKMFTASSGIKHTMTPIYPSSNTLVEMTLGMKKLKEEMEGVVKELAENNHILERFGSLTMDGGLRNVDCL

[3] = biological target: SRSF protein kinase 2 (Homo sapiens) (UniProt P78362); settings: at 1 µM
SRSF protein kinase 2 (Homo sapiens), sequence (P78362 whole entry, looked up): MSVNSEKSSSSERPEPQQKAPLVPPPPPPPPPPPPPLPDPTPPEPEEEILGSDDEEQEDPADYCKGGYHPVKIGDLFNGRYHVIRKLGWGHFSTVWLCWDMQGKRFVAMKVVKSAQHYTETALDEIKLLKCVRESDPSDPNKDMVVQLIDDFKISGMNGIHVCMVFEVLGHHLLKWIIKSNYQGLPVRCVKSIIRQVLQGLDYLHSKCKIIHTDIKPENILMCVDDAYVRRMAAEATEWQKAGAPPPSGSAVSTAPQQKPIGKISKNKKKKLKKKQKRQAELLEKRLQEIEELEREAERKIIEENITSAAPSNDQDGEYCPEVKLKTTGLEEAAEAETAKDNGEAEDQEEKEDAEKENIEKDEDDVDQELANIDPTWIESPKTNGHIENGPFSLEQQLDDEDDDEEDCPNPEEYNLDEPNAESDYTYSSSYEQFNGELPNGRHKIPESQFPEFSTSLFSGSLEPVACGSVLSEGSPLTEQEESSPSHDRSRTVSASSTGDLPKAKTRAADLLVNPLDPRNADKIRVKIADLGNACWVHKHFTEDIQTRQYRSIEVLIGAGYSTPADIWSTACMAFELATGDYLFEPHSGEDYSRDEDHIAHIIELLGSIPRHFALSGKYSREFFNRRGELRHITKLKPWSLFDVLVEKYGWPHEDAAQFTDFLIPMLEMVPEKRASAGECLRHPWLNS

[4] = biological target: SRSF protein kinase 2 (Homo sapiens) (UniProt P78362); settings: at 10 µM
[5] = biological target: Serine/threonine-protein kinase PLK2 (Homo sapiens) (UniProt Q9NYY3); settings: at 1 µM
Serine/threonine-protein kinase PLK2 (Homo sapiens), sequence (Q9NYY3 whole entry, looked up): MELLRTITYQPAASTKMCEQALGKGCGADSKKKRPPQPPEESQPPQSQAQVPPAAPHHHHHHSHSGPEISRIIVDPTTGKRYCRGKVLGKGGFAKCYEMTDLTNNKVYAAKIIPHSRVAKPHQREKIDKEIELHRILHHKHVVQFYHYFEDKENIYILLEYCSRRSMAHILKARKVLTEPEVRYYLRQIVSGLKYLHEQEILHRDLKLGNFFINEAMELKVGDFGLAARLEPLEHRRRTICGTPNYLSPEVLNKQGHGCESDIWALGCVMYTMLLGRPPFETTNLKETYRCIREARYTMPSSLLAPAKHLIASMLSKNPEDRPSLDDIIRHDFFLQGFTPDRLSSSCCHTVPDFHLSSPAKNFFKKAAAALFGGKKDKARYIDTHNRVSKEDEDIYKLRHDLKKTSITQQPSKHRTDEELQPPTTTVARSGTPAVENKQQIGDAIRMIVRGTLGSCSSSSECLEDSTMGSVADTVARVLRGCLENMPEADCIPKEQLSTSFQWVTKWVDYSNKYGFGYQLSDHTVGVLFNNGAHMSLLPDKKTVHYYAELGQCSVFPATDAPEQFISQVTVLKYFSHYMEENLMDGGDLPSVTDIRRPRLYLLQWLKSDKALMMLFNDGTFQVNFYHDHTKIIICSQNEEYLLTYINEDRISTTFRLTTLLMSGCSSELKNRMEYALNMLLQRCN

[6] = biological target: Serine/threonine-protein kinase PLK2 (Homo sapiens) (UniProt Q9NYY3); settings: at 10 µM
[7] = biological target: T2, Serine/threonine-protein kinase TAO1 (Homo sapiens) (UniProt Q7L7X3); settings: at 1 µM
T2 sequence (whole entry): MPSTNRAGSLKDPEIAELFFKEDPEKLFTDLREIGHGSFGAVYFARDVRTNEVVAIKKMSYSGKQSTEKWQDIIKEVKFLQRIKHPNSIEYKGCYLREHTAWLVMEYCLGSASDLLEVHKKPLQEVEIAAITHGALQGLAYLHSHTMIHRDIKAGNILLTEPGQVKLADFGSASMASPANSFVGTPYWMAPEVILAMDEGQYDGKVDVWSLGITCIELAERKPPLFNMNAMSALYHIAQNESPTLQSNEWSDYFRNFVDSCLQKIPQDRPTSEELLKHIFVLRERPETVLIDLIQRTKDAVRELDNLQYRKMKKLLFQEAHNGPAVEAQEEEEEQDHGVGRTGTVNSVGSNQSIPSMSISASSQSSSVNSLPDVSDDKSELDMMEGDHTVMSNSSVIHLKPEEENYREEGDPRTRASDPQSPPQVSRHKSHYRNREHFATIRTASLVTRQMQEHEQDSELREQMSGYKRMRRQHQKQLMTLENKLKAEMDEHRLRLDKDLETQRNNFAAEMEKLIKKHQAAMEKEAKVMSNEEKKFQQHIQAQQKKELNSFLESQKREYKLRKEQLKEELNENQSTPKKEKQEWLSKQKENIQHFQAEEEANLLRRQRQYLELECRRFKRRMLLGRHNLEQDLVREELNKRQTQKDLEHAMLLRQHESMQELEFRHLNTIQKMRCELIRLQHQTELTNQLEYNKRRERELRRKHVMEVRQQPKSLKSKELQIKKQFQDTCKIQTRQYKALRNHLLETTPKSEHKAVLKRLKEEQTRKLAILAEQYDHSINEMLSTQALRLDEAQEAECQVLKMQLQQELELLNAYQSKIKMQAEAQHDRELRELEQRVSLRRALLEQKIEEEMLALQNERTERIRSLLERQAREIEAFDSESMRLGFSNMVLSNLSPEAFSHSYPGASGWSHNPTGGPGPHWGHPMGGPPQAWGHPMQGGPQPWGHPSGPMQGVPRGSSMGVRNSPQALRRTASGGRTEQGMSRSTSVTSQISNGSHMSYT

[8] = biological target: T2, Serine/threonine-protein kinase TAO1 (Homo sapiens); settings: at 10 µM
[9] = biological target: T3, Serine/threonine-protein kinase TAO2 (Homo sapiens) (UniProt Q9UL54); settings: at 1 µM
T3 sequence (whole entry): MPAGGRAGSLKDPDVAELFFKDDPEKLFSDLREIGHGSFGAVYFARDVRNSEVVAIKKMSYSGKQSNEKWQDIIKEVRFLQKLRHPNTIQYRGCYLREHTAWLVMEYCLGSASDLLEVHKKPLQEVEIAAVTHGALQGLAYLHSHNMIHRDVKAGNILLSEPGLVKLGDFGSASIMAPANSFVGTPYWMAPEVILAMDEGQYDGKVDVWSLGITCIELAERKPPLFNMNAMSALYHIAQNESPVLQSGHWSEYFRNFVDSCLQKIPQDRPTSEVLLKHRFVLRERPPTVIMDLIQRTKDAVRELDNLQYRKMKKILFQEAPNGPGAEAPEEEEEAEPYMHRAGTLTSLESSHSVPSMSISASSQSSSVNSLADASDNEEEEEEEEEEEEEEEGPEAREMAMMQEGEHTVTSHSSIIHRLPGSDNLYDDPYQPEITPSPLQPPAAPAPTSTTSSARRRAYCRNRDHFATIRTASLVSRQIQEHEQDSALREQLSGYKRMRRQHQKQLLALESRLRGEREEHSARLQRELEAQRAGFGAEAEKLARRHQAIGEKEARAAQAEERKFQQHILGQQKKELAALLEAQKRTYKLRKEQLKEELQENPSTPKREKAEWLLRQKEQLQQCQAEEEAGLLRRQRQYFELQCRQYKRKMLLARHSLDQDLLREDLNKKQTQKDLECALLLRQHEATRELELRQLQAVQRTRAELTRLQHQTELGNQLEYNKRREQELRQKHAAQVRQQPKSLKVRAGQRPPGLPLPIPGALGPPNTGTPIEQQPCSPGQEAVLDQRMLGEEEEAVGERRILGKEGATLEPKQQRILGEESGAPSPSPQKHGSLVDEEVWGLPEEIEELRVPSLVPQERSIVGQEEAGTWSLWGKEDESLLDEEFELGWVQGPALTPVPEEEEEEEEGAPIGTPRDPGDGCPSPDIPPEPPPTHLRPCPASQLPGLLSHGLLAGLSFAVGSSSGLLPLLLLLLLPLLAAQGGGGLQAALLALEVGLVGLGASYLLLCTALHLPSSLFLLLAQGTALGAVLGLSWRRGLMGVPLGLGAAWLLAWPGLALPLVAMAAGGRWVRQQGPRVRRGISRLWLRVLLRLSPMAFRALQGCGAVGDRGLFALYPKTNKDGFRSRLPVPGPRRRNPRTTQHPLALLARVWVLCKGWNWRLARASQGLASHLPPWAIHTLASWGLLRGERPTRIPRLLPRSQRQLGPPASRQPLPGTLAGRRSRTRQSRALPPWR

[10] = biological target: T3, Serine/threonine-protein kinase TAO2 (Homo sapiens); settings: at 10 µM
[11] = biological target: Tyrosine-protein kinase SYK (Homo sapiens) (UniProt P43405); settings: at 1 µM
[12] = biological target: T4, Mitogen-activated protein kinase kinase kinase 7 (Homo sapiens) (UniProt O43318); settings: at 1 µM
T4 sequence (whole entry): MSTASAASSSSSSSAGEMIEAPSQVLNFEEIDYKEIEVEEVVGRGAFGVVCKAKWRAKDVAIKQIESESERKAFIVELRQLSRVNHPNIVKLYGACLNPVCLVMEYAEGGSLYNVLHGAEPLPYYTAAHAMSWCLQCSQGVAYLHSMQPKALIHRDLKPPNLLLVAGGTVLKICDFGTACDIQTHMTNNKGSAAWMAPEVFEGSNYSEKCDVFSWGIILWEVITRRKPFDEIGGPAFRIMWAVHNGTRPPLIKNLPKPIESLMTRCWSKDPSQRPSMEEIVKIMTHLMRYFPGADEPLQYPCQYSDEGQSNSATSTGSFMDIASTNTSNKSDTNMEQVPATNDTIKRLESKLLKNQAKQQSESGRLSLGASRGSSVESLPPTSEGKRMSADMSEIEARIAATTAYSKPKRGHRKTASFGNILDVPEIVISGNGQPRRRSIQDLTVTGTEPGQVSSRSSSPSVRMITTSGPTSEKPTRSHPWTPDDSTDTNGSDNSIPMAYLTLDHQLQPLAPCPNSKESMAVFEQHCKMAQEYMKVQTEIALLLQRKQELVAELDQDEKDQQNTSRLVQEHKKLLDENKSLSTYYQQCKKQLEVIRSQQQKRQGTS

[13] = biological target: T4, Mitogen-activated protein kinase kinase kinase 7 (Homo sapiens); settings: at 10 µM
[14] = biological target: Serine/threonine-protein kinase SIK1 (Homo sapiens) (UniProt P57059); settings: at 10 µM
Serine/threonine-protein kinase SIK1 (Homo sapiens), sequence (P57059 whole entry): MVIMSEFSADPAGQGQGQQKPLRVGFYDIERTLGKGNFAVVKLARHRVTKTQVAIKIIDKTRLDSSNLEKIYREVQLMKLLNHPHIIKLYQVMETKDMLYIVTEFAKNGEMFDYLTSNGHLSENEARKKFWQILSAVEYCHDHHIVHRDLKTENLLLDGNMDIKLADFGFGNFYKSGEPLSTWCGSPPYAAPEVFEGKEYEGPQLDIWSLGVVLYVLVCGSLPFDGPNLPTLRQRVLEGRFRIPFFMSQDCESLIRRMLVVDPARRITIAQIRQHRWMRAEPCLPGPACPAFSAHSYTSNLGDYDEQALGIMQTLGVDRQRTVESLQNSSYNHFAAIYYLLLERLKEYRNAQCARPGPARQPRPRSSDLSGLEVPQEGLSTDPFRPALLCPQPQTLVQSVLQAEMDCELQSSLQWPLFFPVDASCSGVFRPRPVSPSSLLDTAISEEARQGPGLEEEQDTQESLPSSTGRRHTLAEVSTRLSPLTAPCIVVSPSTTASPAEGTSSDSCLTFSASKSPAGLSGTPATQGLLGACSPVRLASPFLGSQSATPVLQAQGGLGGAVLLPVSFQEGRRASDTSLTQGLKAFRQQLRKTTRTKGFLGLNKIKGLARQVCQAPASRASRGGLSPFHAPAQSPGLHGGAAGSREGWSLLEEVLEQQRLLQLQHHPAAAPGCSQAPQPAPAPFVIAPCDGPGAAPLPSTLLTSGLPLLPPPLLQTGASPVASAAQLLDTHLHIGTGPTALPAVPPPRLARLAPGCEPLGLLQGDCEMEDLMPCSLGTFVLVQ

[15] = biological target: Tyrosine-protein kinase SYK (Homo sapiens) (UniProt P43405); settings: at 10 µM
[16] = biological target: T5, Serine/threonine-protein kinase TAO3 (Homo sapiens) (UniProt Q9H2K8); settings: at 1 µM
T5 sequence (whole entry): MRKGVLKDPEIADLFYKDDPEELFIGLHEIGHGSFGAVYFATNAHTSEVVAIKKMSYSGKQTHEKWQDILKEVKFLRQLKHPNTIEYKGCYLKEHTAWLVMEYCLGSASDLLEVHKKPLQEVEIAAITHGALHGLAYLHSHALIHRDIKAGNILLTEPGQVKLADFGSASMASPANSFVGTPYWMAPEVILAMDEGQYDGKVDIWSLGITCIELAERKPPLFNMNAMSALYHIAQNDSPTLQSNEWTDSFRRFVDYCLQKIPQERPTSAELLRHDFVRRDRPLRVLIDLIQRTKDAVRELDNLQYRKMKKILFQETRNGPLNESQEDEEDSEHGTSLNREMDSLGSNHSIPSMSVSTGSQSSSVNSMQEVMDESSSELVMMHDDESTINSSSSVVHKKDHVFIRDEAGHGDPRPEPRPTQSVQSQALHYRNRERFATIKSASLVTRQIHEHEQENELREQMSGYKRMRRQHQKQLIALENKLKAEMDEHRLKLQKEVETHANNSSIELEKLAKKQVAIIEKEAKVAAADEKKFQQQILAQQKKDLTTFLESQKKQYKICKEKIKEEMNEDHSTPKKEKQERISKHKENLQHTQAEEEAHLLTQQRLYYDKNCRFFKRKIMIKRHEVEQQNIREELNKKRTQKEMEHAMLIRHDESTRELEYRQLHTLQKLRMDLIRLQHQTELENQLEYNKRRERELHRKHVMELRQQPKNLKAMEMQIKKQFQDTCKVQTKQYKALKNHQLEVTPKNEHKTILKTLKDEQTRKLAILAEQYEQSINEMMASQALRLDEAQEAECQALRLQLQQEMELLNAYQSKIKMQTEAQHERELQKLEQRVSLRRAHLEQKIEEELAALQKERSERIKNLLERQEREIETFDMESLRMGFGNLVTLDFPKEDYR

[17] = biological target: T5, Serine/threonine-protein kinase TAO3 (Homo sapiens); settings: at 10 µM

Serine/threonine-protein kinase 33 (Homo sapiens), sequence (Q9BYT3 whole entry, looked up): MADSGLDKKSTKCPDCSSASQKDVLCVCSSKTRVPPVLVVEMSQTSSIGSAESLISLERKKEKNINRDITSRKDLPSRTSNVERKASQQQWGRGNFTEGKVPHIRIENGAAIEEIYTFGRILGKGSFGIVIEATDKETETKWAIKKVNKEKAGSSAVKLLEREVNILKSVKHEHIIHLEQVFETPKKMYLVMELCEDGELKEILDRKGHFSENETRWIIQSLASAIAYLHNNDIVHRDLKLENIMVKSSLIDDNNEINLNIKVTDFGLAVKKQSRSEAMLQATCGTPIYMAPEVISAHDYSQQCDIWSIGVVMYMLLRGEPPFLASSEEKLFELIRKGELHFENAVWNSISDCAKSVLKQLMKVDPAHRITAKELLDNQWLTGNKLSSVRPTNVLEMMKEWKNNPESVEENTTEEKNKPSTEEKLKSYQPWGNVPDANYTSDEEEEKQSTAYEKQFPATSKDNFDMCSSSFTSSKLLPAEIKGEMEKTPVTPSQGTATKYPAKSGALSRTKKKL

**Q.** What does the source list for `O=c1cc(N2CCOCC2)oc2c(-c3ccccc3)cccc12`?
**A.** residual activity [1]: 78%; residual activity [2]: 68%

**Q.** How did the residual activity [3] turn out when `NC(=O)c1ccc(-c2nc(-c3ccc4c(c3)OCCO4)c(-c3ccccn3)[nH]2)cc1` was run?
**A.** The residual activity was 91%.

**Q.** And the residual activity [4]?
**A.** The residual activity was 95%.

**Q.** And the residual activity [5]?
**A.** The residual activity was 93%.

**Q.** And the residual activity [6]?
**A.** The residual activity was 100%.

**Q.** And the residual activity [7]?
**A.** The residual activity was 96%.

**Q.** And the residual activity [8]?
**A.** The residual activity was 80%.

**Q.** And the residual activity [9]?
**A.** The residual activity was 100%.

**Q.** What about the residual activity [10] of the same compound?
**A.** Its residual activity is 93%.

**Q.** What about the residual activity [2] of the same compound?
**A.** Its residual activity is 83%.

**Q.** With `CC(C)N(CCC(=O)c1ccc2ccccc2c1)Cc1ccccc1` as the compound, how does the residual activity [4] read?
**A.** The residual activity was 85%.

**Q.** And the residual activity [11]?
**A.** The residual activity was 127%.

**Q.** And the residual activity [12]?
**A.** Its residual activity is 87%.

**Q.** What about the residual activity [13] of the same compound?
**A.** The residual activity was 86%.

**Q.** What about the residual activity [9] of the same compound?
**A.** The residual activity was 100%.

**Q.** And the residual activity [10]?
**A.** The residual activity was 88%.

**Q.** What about the residual activity [2] of the same compound?
**A.** The residual activity was 52%.

**Q.** `CCOc1nc(NC(=O)Cc2cc(OC)ccc2OC)cc(N)c1C#N` was tested. Which residual activity [2] did it give?
**A.** Its residual activity is 79%.

**Q.** What does the source list for `O=C1C(Cl)=C(N2C(=O)CCC2=O)C(=O)c2ccccc21`?
**A.** residual activity [14]: 98%; residual activity [4]: 88%; residual activity [5]: 100%; residual activity [6]: 90%; residual activity [11]: 100%; residual activity [15]: 101%; residual activity [12]: 94%; residual activity [13]: 83%; residual activity [7]: 89%; residual activity [8]: 94%; residual activity [16]: 101%; residual activity [17]: 94%; residual activity [2]: 68%
